Laboratory results taken from the supplement of paper PMC10849652.
Targets with a hit are over-represented here; the source holds about 7,900 in all. About 0.6% of all pairs of compound and target were hits.

Columns and labels:
Assay in all cases: log2 fold change, soluble protein after heating vs DMSO (PISA); higher = thermal stabilisation; K562 cells, 10 uM, 30 min; active = over 0.2 and 3.5 SD of the protein, either way, in both replicates (recomputed)
[1] = target: ZC3H8 (UniProt Q8N5P1)
Outline: (§1)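 Thermal stability values are relative to control samples and come from duplicates. They are expressed as log2 fold changes. For measurement, K562 cells (2×10^6 cells/mL) received 10 μM compound for 30 min, and aliquots were heated for 3 min over 48°C-58°C, pooled, and extracted at 4°C in PBS with 0.5% NP-40. Soluble protein, the supernatant after 21,000xg for 90 min, was quantified by TMTpro 16plex LC-MS/MS with equalised channel sums.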

[2] = target: ZC3HC1 (UniProt Q86WB0)
Outline: as §1

[3] = target: ZCCHC9 (UniProt Q8N567)
Outline: as §1

[4] = target: ZDHHC17 (UniProt Q8IUH5)
Outline: as §1

[5] = target: ZDHHC20 (UniProt Q5W0Z9)
Outline: as §1

[6] = target: ZDHHC5 (UniProt Q9C0B5)
Outline: as §1

[7] = target: ZDHHC7 isoform 2 (UniProt Q9NXF8)
Outline: as §1

[8] = target: ZDHHC8 isoform 3 (UniProt Q9ULC8)
Outline: as §1

Measured: log2 fold change

ZDHHC7 isoform 2, sequence (Q9NXF8 whole entry, looked up, canonical isoform): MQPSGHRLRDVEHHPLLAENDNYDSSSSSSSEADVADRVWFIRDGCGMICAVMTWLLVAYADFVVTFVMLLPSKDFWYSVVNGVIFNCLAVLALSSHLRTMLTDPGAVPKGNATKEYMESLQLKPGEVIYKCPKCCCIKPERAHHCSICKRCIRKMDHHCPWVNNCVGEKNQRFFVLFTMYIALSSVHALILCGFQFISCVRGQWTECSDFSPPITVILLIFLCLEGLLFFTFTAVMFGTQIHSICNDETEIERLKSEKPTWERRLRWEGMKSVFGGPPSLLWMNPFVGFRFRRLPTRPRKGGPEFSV
ZDHHC8 isoform 3, sequence (Q9ULC8 whole entry, looked up, canonical isoform): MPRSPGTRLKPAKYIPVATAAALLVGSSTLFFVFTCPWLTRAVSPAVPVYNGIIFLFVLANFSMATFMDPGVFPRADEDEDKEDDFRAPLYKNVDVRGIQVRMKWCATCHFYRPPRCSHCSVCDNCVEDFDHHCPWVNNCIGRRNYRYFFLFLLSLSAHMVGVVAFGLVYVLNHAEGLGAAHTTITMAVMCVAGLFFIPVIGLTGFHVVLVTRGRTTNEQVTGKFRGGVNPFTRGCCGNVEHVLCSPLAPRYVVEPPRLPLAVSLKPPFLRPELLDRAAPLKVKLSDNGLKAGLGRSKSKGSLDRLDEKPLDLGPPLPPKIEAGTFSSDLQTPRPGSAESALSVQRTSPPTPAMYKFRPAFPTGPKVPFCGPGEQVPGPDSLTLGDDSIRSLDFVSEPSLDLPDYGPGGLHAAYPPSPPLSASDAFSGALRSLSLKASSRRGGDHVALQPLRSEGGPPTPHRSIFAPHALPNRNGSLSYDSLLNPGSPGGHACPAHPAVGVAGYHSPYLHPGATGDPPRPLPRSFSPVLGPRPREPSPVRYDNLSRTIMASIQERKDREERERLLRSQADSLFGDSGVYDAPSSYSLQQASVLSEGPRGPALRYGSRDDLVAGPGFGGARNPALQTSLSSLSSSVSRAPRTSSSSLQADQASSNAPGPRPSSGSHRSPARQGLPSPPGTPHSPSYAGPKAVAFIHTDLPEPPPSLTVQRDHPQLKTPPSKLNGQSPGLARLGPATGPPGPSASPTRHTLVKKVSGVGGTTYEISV
ZC3HC1, sequence (Q86WB0 whole entry, looked up): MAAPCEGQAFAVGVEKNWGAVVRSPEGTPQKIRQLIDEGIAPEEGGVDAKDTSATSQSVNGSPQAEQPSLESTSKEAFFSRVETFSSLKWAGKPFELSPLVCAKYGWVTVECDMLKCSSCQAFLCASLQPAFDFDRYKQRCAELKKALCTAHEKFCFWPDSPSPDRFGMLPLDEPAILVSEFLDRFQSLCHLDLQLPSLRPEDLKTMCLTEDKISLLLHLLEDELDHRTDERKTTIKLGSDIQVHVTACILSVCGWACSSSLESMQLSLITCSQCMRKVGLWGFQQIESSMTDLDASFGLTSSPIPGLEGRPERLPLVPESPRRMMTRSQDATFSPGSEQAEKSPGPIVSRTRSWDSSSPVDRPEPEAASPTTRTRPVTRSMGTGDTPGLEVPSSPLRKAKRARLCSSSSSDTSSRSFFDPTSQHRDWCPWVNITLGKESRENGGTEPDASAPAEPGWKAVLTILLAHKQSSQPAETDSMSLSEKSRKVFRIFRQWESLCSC
ZC3H8, sequence (Q8N5P1 whole entry, looked up): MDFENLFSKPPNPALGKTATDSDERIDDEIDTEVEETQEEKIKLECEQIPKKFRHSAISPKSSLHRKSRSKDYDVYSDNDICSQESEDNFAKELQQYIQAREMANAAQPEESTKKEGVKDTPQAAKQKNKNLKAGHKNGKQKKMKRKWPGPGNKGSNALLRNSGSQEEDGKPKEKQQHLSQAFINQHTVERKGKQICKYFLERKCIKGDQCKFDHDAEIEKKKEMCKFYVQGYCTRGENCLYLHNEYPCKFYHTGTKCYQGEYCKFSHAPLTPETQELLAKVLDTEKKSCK
ZDHHC20, sequence (Q5W0Z9 whole entry, looked up): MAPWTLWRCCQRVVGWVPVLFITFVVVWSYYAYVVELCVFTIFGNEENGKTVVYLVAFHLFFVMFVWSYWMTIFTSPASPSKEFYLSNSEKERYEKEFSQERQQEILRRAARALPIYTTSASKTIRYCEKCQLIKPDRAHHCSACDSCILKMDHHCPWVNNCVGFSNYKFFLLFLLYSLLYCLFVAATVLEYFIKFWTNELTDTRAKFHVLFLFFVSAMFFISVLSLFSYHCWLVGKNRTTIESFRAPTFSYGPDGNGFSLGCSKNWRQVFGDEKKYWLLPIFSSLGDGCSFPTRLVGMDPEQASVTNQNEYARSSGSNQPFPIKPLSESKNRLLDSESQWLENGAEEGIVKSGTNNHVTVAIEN
ZDHHC5, sequence (Q9C0B5 whole entry, looked up): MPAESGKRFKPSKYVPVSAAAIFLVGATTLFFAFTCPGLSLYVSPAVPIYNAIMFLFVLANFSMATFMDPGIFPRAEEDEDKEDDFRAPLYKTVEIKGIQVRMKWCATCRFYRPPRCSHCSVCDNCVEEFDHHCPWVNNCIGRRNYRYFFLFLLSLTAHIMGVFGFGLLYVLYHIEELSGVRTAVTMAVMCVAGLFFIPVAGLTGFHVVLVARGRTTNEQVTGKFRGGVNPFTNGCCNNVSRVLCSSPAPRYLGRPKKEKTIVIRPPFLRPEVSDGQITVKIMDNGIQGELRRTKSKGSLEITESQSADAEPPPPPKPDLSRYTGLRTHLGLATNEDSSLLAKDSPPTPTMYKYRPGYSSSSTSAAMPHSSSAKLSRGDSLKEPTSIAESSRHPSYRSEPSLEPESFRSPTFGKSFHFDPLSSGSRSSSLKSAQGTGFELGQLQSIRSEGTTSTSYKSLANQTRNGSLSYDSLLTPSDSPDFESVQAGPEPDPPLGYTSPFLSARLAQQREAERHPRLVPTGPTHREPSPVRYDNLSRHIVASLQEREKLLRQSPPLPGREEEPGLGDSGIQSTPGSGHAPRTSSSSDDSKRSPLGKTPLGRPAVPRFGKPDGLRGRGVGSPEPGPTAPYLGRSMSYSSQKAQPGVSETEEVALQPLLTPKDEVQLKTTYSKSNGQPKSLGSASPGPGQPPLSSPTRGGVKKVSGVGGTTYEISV
ZDHHC17, sequence (Q8IUH5 whole entry, looked up): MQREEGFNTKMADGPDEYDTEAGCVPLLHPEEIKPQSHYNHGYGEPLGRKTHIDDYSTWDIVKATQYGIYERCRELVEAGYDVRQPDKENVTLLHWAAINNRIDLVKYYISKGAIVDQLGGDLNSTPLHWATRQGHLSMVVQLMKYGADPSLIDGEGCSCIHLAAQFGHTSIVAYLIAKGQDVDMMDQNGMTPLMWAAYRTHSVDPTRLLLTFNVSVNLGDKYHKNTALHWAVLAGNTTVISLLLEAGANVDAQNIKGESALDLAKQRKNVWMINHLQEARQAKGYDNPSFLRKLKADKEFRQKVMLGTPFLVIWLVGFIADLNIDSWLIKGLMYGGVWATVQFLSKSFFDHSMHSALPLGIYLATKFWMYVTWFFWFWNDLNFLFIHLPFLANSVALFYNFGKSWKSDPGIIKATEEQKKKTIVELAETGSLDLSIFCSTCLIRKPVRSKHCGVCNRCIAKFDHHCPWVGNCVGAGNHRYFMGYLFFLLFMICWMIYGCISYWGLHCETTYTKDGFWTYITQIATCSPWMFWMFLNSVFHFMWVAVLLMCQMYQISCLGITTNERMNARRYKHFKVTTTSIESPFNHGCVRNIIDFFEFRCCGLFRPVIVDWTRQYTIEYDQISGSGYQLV
ZCCHC9, sequence (Q8N567 whole entry, looked up): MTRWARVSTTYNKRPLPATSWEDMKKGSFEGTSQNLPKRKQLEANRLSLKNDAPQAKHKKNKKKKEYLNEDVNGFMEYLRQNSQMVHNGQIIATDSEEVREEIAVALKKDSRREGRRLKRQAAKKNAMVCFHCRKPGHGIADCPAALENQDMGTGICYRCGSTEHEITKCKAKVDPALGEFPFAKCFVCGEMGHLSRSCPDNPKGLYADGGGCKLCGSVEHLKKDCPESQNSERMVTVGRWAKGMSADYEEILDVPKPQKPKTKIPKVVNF

Cc1ccc2c(=O)c3ccccc3n(CCCN)c2c1C
inactive: [1] -0.277 | [2] -0.091 | [3] -0.187 | [4] 0.037 | [5] 0.028 | [6] 0.08 | [7] 0.005 | [8] 0.02

Cc1ccc(-n2nc(C(C)(C)C)cc2NC(=O)Nc2ccc(OCCN3CCOCC3)c3ccccc23)cc1 [doramapimod]
active: [4] 0.264
inactive: [1] 0.038 | [2] -0.056 | [3] 0.169 | [5] -0.025 | [6] 0.027 | [7] 0.113 | [8] 0.359

CN1CCN(CCOc2cc(OC3CCOCC3)c3c(Nc4c(Cl)ccc5c4OCO5)ncnc3c2)CC1 [saracatinib]
inactive: [1] 0.088 | [2] 0.024 | [4] -0.009 | [5] -0.045 | [6] 0.034 | [7] 0.034 | [8] 0.188
